Rows were chosen to be rich in hits. Some 1.5% of all compounds tested hit in one or more screens of this group.
sPLA2-III inh = human group III sPLA2 inhibitors, primary screen, biochemical, QFRET, BODIPY PC-A2 liposome substrate; QFRET BODIPY PC-A2 liposome hydrolysis, fluorescence; Group 3 secretory phospholipase A2 (Homo sapiens), Q9NZ20; inhibition, % at 12.2 µM; actives 0.56% (n = 370,000); AID 743126, 2013;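 active = inhibition above mean plus 3 SD of compounds lying within the high and low control bounds, cut at about 19% in these data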
PLCb3 inh = human PLC-beta3 inhibitors, primary screen, biochemical, fluorescence; 1-phosphatidylinositol 4,5-bisphosphate phosphodiesterase beta-3 (Homo sapiens), Q01970; Purified PLC-beta3, fluorogenic substrate; inhibition, % at 12.2 µM; actives 0.18% (n = 370,000); in the data active = inhibition above about 11%
Target sequence (Q01970 whole entry, looked up): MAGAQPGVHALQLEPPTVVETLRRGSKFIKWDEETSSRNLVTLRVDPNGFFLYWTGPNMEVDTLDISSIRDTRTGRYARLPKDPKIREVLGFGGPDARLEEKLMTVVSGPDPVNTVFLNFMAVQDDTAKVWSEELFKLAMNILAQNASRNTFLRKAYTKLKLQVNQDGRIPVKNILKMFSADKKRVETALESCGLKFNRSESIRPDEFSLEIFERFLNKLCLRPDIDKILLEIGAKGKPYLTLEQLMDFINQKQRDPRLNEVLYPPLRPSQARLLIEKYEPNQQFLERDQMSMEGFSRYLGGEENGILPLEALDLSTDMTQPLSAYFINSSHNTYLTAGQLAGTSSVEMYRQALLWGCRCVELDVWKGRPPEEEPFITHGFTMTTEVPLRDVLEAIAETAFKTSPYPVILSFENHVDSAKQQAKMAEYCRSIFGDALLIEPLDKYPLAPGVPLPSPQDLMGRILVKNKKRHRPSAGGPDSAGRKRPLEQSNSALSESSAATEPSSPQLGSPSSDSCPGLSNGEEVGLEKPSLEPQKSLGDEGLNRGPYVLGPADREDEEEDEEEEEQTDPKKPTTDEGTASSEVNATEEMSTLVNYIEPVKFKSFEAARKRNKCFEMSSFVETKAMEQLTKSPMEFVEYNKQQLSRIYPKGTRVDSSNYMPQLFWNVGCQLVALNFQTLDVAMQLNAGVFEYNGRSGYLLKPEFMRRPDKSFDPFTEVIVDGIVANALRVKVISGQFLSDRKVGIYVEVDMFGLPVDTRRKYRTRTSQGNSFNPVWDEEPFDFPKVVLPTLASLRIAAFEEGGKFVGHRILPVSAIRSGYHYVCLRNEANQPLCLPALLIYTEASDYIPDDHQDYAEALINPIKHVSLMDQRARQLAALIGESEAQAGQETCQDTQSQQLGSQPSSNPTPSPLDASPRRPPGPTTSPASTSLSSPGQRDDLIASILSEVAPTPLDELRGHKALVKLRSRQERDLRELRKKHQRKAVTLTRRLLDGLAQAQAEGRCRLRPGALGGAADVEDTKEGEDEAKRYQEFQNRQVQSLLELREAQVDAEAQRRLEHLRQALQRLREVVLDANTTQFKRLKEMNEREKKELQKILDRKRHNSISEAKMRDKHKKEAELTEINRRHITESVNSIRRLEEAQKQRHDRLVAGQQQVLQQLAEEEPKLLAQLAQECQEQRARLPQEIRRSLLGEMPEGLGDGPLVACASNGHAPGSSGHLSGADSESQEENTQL
PLC-gamma1 inh = PLC-gamma1 enzyme inhibitors, primary screen, biochemical, fluorescence, purified enzyme | 1-phosphatidylinositol 4,5-bisphosphate phosphodiesterase gamma-1 (Homo sapiens), P19174 | fluorogenic substrate | inhibition, % at 12.2 µM | actives 0.84% (n = 370,000)
DAGLB inhibitor = DAGLB lipase inhibitors, primary screen, biochemical, fluorescence, HTS; Diacylglycerol lipase-beta (Homo sapiens), Q8NCG7; HEK293T DAGLB membrane lysate, EnzChek fluorogenic substrate; inhibition, % at 5.17 µM; actives 0.059% (n = 340,000); AID 504411, 2011; in the data active = inhibition above about 34%
PLCgamma1 ctr = PLC-gamma1 enzyme inhibitors, counter-screen for PLC-beta3 inhibitor project, biochemical, fluorescence. purified PLC-gamma1, fluorogenic substrate. actives 3.1% (n = 3,300). inhibition, % at 12.3 µM. shares compounds with PLC-gamma1 inh
PLCbeta3 conf = PLC-beta3 inhibitor confirmation, biochemical, fluorescence, purified enzyme. inhibition, % at 12.3 µM. actives 1% (n = 3,300). shares compounds with PLC-gamma1 inh. fluorogenic substrate fluorescence; in the data active = inhibition above about 11%
Each line names hits and unclear results; the compound was inactive in the other large screens (follow-up assays come after a bar, where shown). Rule as the data show it, unless noted: active = inhibition above about 9.5%; inactive = the rest.

COCCCNC(=O)C[C@H]1C[C@@]2(C(=O)OC)C(=C[C@H](C(C)C)O[C@@H]2C2CC2)N(Cc2ccc3c(c2)OCO3)C1=O	none (no result: DAGLB inhibitor)
O=C(NN1C(=O)CSC1=S)C(=O)NN1C(=O)CSC1=S	PLC-gamma1 inh 43.6 | PLCgamma1 ctr 71.3 | PLCbeta3 conf inactive
CCCCNC(=O)C1CCCN1C(=O)Nc1ccc2c(c1)OCO2 (stereo not drawn)	none (no result: DAGLB inhibitor)
COc1cc(NC(=S)Nc2ncccc2C)cc(OC)c1OC	none
Cc1cccc(Oc2cc(NC(=O)Cn3cnc([N+](=O)[O-])n3)cc([N+](=O)[O-])c2)c1	PLC-gamma1 inh 11 | PLCgamma1 ctr inactive | PLCbeta3 conf inactive
O=C(N[C@H](C(=O)N1CCC[C@H]1C(=O)NC1CCCC1)c1ccccc1)C1CCCC1	none (no result: DAGLB inhibitor)
CCOc1ccc(CCN2CN(C3CCCCC3)CNC2=S)cc1OCC	none
OCC[C@@H]1C[C@@H](O)[C@H](O)[C@]2(CCCc3ccccc3O2)O1	none
C/C(=N\Nc1nc(-c2cc(C)ccc2C)cs1)c1cc2ccccc2oc1=O	PLC-gamma1 inh 10.4 | PLCgamma1 ctr inactive | PLCbeta3 conf inactive
OCCN(Cc1ccccc1)CC(O)COc1ccc(-c2ccccc2)cc1 (stereo not drawn)	PLC-gamma1 inh 13 | PLCgamma1 ctr inactive | PLCbeta3 conf inactive
CCCC(=O)Nc1c(-c2ccccc2Cl)c(=O)c2ccccc2n1C	PLC-gamma1 inh 13 | PLCgamma1 ctr inactive | PLCbeta3 conf inactive
CCCCN(C)CCCNC(=O)C1(O)c2ccccc2NC(=O)N1c1ccc(Cl)cc1 (stereo not drawn)	PLC-gamma1 inh 11.7 | PLCgamma1 ctr inactive | PLCbeta3 conf inactive
COc1ccc(NS(=O)(=O)c2ccc(NC(=S)NC(=O)C(C)C)cc2)cc1	PLC-gamma1 inh 11 | PLCgamma1 ctr inactive | PLCbeta3 conf inactive
CN(CC(=O)Nc1ccccc1Cl)C(=O)CSc1nncs1	PLC-gamma1 inh 10 | PLCgamma1 ctr inactive | PLCbeta3 conf inactive
O=C(NCCc1ccccc1)OCc1cn(-c2ccc(F)c(F)c2)nn1	none (no result: DAGLB inhibitor)
CC1=NN(c2ccc(C)c(C)c2)C(=O)C1C(c1cccc(O)c1)C1C(=O)N(c2ccc(C)c(C)c2)N=C1C (stereo not drawn)	PLC-gamma1 inh 16 | PLCgamma1 ctr inactive | PLCbeta3 conf inactive
O=C(CSc1nnc(-c2ccccc2)n1Cc1ccco1)Nc1ccc(Oc2ccccc2)cc1	none (no result: DAGLB inhibitor)
Cc1ccc(C)c(NC2=NS(=O)(=O)c3ccccc32)c1	PLC-gamma1 inh 10.6 | PLCgamma1 ctr inactive | PLCbeta3 conf inactive
COc1cc(OC)cc(C(=O)NC(=S)NNC(=O)[C@H]2C[C@@H]2c2ccccc2)c1	none
O=C(O)CCN1C(=O)/C(=C/c2cccc(OCc3ccc(F)cc3)c2)SC1=S	none (no result: DAGLB inhibitor)
S=C(Nc1ccccc1Cl)N1CCC(c2ccccc2)C1 (stereo not drawn)	PLC-gamma1 inh 10 | PLCgamma1 ctr inactive | PLCbeta3 conf inactive
O=C(C[C@@H]1C/C=C\CCC(=O)OC[C@@H]2CCCN2C1=O)N[C@@H](CO)Cc1ccccc1	PLCb3 inh 12, PLC-gamma1 inh 13 | PLCgamma1 ctr inactive | PLCbeta3 conf inactive
COc1ccc(S(=O)(=O)N2CCN(CCOc3ccc(Br)cc3)CC2)cc1OC	PLC-gamma1 inh 10.9 | PLCgamma1 ctr inactive | PLCbeta3 conf inactive
Nc1cccc(C(=O)Nc2ccc3nc(-c4cccnc4)[nH]c3c2)c1	PLC-gamma1 inh 11.6 | PLCgamma1 ctr inactive | PLCbeta3 conf inactive
CCC(=O)NC(Nc1nc(C)cs1)(C(=O)OC)C(F)(F)F (stereo not drawn)	PLCb3 inh 11 | PLCgamma1 ctr inactive | PLCbeta3 conf inactive
O=C(O)c1cccc2cccc(-c3c4ccc(=O)c(O)c-4oc4c(O)c(O)ccc34)c12	PLC-gamma1 inh 39 | PLCgamma1 ctr 28 | PLCbeta3 conf inactive
CC(=O)Nc1ccc(S(=O)(=O)N/N=C/c2ccc(C)s2)cc1	PLCb3 inh 12 | PLCgamma1 ctr inactive | PLCbeta3 conf inactive
O=S(=O)(c1ccc(F)cc1)n1c(CN2CCOCC2)nc2ccccc21	none (no result: DAGLB inhibitor)
CCc1ccc(C2c3[nH]c4ccccc4c3CCN2C(=O)c2cc(C)nn2C)cc1 (stereo not drawn)	PLC-gamma1 inh 10 | PLCgamma1 ctr inactive | PLCbeta3 conf inactive
Cc1ccccc1NC1=NS(=O)(=O)c2ccccc21	none
O=C(Nc1ccc(F)cc1)Nc1nnc(COc2ccccc2F)s1	PLC-gamma1 inh 11.5 | PLCgamma1 ctr inactive | PLCbeta3 conf inactive
O=C(C[C@@H]1C/C=C\C[C@H](Cc2ccc(F)cc2)C(=O)OC[C@H]2CCCN2C1=O)NCCO	PLC-gamma1 inh 10 | PLCgamma1 ctr inactive | PLCbeta3 conf inactive
CCCCCCCCN1C(=O)[C@@H](CC(=O)NCCCN2CCCC2=O)C[C@@]2(C(=O)OC)C1=C[C@H](C(C)C)O[C@@H]2C1CC1	none (no result: DAGLB inhibitor)
CCOc1ccc(OCC(=O)N2CCOCC2)cc1	none
Cc1ccc(O)c(NC(=O)CCCC(=O)O)c1	none
CC(C)Nc1nc(NC(C)C)nc(N(C)n2cnnc2)n1	PLC-gamma1 inh 9.9 | PLCgamma1 ctr inactive | PLCbeta3 conf inactive
Oc1c(Br)cc2oc3c(c2c1CNCc1ccccc1)CCCC3	none
O=C(O/N=C1\CCCc2ccccc21)c1cccc(Cl)c1	PLCb3 inh 11.1, PLC-gamma1 inh 9.6 | PLCgamma1 ctr inactive | PLCbeta3 conf inactive
O=C(CNCCC1=CCCCC1)Nc1ccccc1N1CCCCC1	PLC-gamma1 inh 12 | PLCgamma1 ctr inactive | PLCbeta3 conf inactive
O=C(Nc1ccccc1)c1cccc(C(=O)Nc2ccccc2)n1	none
COc1ccc(S(=O)(=O)CCC(=O)NCCc2cccc(C)c2)cc1	PLC-gamma1 inh 9.7 | PLCgamma1 ctr inactive | PLCbeta3 conf inactive
CCOC(=O)c1ccccc1NC(=O)c1cn(-c2ccc(C)c(C)c2)c(=O)c2ccccc12	PLC-gamma1 inh 9.9 | PLCgamma1 ctr inactive | PLCbeta3 conf inactive
C#CCN1CC(N(C)CCOC(=O)c2ccc([N+](=O)[O-])cc2)CS1(=O)=O (stereo not drawn)	none (no result: DAGLB inhibitor)
CC1=CC(=O)C(C(C)C)=CC1=NC(=O)c1ccc(C)cc1	PLCb3 inh 11, PLC-gamma1 inh 11 | PLCgamma1 ctr inactive | PLCbeta3 conf inactive
Cc1ccc(OCCn2ccnc2)c([N+](=O)[O-])c1	PLC-gamma1 inh 13 | PLCgamma1 ctr inactive | PLCbeta3 conf inactive
CC(O)CNC(=O)C1CCN(Cc2ccc(OCc3ccccc3)cc2)CC1 (stereo not drawn)	none
Cc1cccc2cc(CN(Cc3ccco3)C(=O)Nc3cccc(C#N)c3)c(Cl)nc12	PLC-gamma1 inh 11 | PLCgamma1 ctr inactive | PLCbeta3 conf inactive
